# Assay results taken from PubChem BioAssay (Tox21).
# Where “and” joins values, the source holds several entries; their conditions need not be identical. Equal values may be shown once. Results filed as inconclusive are left out. Entries that show only a call come without a potency. Calls of active or inactive are those of the source. Unless noted, the call rests on the fitted dose curve; in most records, active means well fitted curve in the direction sought with a large enough effect in the repeat runs; inconclusive means weak or mixed curves; inactive means no such curve, though single readings can be large; an effect the other way counts as inactive or inconclusive.
# Tested on: not listed separately
# Test: qHTS assay for identifying genotoxic compounds that show differential cytotoxicity against isogenic chicken DT40 cell lines with known DNA damage response pathways - Rad54/Ku70 mutant cell line (AID 743015); further: nearly all actives have a fitted effect of over 60% in size; further: potency means the concentration at half of the fitted maximal effect
# Conditions: DT40 Rad54/Ku70 mutant viability, CellTiter-Glo, 40 h; series mostly up to 66.8 µM
row,Structure (SMILES),Potency
1,CCCCCC/C=C\CCCCCCCC(=O)O,inactive
2,COC(=O)C1=C(C)NC(C)=C(C(=O)OCCN2CCN(C(c3ccccc3)c3ccccc3)CC2)C1c1cccc([N+](=O)[O-])c1 (stereo not drawn),6.68 µM (active)
3,Cc1cccc2cccnc12,inactive
4,CCO[C@@H]1O[C@H](C(COCc2ccccc2)OCc2ccccc2)[C@H](OCc2ccccc2)[C@H]1O (stereo partly drawn),14.3 µM (active)
5,Oc1ccccc1O,12.3 µM (active) and 27.3 µM (active)
6,CC(C)(C)c1csc(-c2cc3cc(OCc4ccccc4CC(=O)O)ccc3o2)n1,61.1 µM (active)
7,CCN(CC)C(=O)c1cc(S(=O)(=O)Cc2ccccc2)c(N2CCC(c3ccccc3)CC2)cc1N(CC)CCN(C)C,10.6 µM (active) and 17 µM (active)
8,O=[N+]([O-])c1ccc(O)cc1C(F)(F)F,21.7 µM (active)
9,CC[N+](CC)(CC)CCOc1ccc(/C=C/c2ccccc2)cc1,944 nM (active) and 750 nM (active)
10,C=CC(=O)OCCOC(=O)C=C,10.9 µM (active)
11,CN1CCN2c3ccccc3Cc3ccccc3C2C1 (stereo not drawn),21.1 µM (active)
12,O=C1c2ccccc2C(=O)N1SC1CCCCC1,17.2 µM (active) and 4.33 µM (active)
13,CC(C)=CCC1=C(O)c2ccccc2C(=O)C1=O,60.8 µM (active)
14,C=CC(=O)Nc1cc2c(Nc3ccc(F)c(Cl)c3)ncnc2cc1OCCCN1CCOCC1,5.96 µM (active)
15,[Cl][Pt-2]([Cl])([Cl])[Cl],inactive
16,COC(=O)Nc1nc2ccc(C(=O)c3ccccc3)cc2[nH]1,0.403 µM (active)
17,Clc1nnc(Cl)c2ccccc12,inactive
18,COC1=C(OC)C(=O)C(CCCCCCCCCCO)=C(C)C1=O,10.6 µM (active)
19,Cc1c2ccccc2c(C)c2c1ccc1ccccc12,21.5 µM (active) and 4.33 µM (active)
20,Cc1cccc(C(=O)O)c1O,inactive
21,Cc1cc(C(C#N)c2ccc(Cl)cc2)c(Cl)cc1NC(=O)c1cc(I)cc(I)c1O (stereo not drawn),26.6 µM (active)

# Tested on: not listed separately
# Test: qHTS assay to identify small molecule antagonists of the androgen receptor (AR) signaling pathway - cell viability counter screen (AID 743033; further: nearly all actives have a fitted effect of over 45% in size; further: potency means the concentration at half of the fitted maximal effect)
# Conditions: AR-bla HEK293 viability, CellTiter-Glo luminescence, 16 h; series mostly up to 58.5 µM
row,Structure (SMILES),Potency
1,CCCCCC/C=C\CCCCCCCC(=O)O,inactive
2,Cc1cccc2cccnc12,inactive
3,CC(C)(C)C1CCC(=O)CC1,inactive
4,CCO[C@@H]1O[C@H](C(COCc2ccccc2)OCc2ccccc2)[C@H](OCc2ccccc2)[C@H]1O (stereo partly drawn),inactive
5,CCc1oc2ccccc2c1C(=O)c1cc(I)c(O)c(I)c1,inactive
6,Oc1ccccc1O,inactive
7,CCCCN(CCCC)CC(O)c1cc(Cl)cc2c1-c1ccc(Cl)cc1/C2=C/c1ccc(Cl)cc1 (stereo not drawn),inactive
8,CCCC[P+](C)(CCCC)CCCC,inactive
9,COc1cc(S(=O)(=O)O)c(C)cc1N=Nc1c(O)ccc2cc(S(=O)(=O)O)ccc12,inactive
10,CCN(CC)C(=O)c1cc(S(=O)(=O)Cc2ccccc2)c(N2CCC(c3ccccc3)CC2)cc1N(CC)CCN(C)C,15.3 µM (active)
11,O=[N+]([O-])c1ccc(O)cc1C(F)(F)F,27.5 µM (active)
12,CC[N+](CC)(CC)CCOc1ccc(/C=C/c2ccccc2)cc1,inactive
13,C=CC(=O)OCCOC(=O)C=C,inactive
14,CN1CCN2c3ccccc3Cc3ccccc3C2C1 (stereo not drawn),inactive
15,CCC(CC)(CC(=O)Nc1cccc(/C=C/c2nc(C3CCC3)cs2)c1)C(=O)O,inactive
16,O=C1c2ccccc2C(=O)N1SC1CCCCC1,38.9 µM (active) and 49 µM (active)
17,C=CC(=O)Nc1cc2c(Nc3ccc(F)c(Cl)c3)ncnc2cc1OCCCN1CCOCC1,inactive
18,C=Cc1ccccc1C=C,inactive
19,[Cl][Pt-2]([Cl])([Cl])[Cl],inactive
20,O=c1c(O)c(-c2ccc(O)cc2O)oc2cc(O)cc(O)c12,inactive
21,COC(=O)Nc1nc2ccc(C(=O)c3ccccc3)cc2[nH]1,inactive
22,Clc1nnc(Cl)c2ccccc12,inactive
23,Cc1cc(C)c(/C=C2\C(=O)Nc3ccccc32)[nH]1,inactive
24,COC1=C(OC)C(=O)C(CCCCCCCCCCO)=C(C)C1=O,inactive
25,Oc1cc(Cl)cc(Cl)c1Cl,50.2 µM (active)
26,Cc1c2ccccc2c(C)c2c1ccc1ccccc12,48.5 µM (active) and 24.5 µM (active)
27,S=c1nccc[nH]1,inactive
28,Cc1cccc(C(=O)O)c1O,inactive
29,Cc1cc(C(C#N)c2ccc(Cl)cc2)c(Cl)cc1NC(=O)c1cc(I)cc(I)c1O (stereo not drawn),inactive

# Biological target: Androgen receptor (Homo sapiens) (UniProt P10275)
# Sequence (P10275 whole entry, looked up): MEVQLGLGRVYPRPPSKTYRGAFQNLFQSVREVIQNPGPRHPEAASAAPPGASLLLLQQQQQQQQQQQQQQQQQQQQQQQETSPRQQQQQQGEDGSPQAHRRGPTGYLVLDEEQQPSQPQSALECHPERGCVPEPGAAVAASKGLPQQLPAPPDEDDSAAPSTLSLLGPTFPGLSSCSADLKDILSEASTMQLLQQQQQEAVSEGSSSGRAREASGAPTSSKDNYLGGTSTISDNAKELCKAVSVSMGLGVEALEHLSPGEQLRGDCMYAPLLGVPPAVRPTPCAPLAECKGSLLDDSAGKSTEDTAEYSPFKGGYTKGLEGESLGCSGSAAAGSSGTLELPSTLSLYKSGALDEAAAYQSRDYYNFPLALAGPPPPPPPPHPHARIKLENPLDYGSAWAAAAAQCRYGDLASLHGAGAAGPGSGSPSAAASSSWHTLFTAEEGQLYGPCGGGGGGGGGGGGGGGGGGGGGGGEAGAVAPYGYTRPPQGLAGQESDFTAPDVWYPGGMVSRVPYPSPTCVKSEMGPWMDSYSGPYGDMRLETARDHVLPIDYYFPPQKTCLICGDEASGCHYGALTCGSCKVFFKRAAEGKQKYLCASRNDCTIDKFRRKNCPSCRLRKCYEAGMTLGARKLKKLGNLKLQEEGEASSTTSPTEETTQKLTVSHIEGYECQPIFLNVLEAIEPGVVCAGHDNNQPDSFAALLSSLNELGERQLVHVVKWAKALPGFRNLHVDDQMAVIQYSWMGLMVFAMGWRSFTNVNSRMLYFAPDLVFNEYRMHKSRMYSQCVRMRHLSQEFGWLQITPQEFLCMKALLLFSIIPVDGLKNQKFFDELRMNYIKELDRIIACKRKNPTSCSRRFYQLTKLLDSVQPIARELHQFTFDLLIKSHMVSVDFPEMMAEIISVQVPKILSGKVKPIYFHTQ
# Test: qHTS assay to identify small molecule antagonists of the androgen receptor (AR) signaling pathway (AID 743035; active means well fitted inhibition curve with a large enough effect in the signal ratio in the repeat runs, not every such curve was filed as active; the % refers to the signal ratio; further: potency means the concentration at half of the fitted maximal effect)
# Conditions: HEK293 AR-UAS-bla, R1881-stimulated, beta-lactamase FRET, 16 h; series mostly up to 58.5 µM
# In short: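 Cell line: GeneBLAzer AR-UAS-bla GripTite (HEK293). Stimulus: R1881 added after compound. Exposure: 16 h, 37C, 5% CO2. Readout: LiveBLAzer B/G FRET fluorescence after 2 h at room temperature.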
row,Structure (SMILES),Potency
1,C=CC(=O)OCCOC(=O)C=C,inactive
2,Cc1cc(C)c(/C=C2\C(=O)Nc3ccccc32)[nH]1,inactive
3,COC1=C(OC)C(=O)C(CCCCCCCCCCO)=C(C)C1=O,16.9 µM (active)
4,CCN(CC)c1ccc2c(-c3ccc(S(=O)(=O)O)cc3S(=O)(=O)[O-])c3ccc(=[N+](CC)CC)cc-3oc2c1,inactive

# Biological target: Androgen receptor (Homo sapiens) (UniProt P10275)
# Test: qHTS assay to identify small molecule agonists of the androgen receptor (AR) signaling pathway using the MDA cell line (AID 743040; further: nearly all actives have a fitted effect of over 20% in size)
# Conditions: MDA-kb2 AR-luc cells, MMTV luciferase, 16 h, hits give high values; series mostly up to 70.3 µM
# In short: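 Luminescence from ONE-Glo, read after 30 min at room temperature, reflects MMTV-driven luciferase in MDA-kb2 cells (AR- and GR-responsive). Treatment lasted 16 h at 37C, 0% CO2.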
row,Structure (SMILES),outcome
1,C=CC(=O)OCCOC(=O)C=C,inactive
2,CN1CCN2c3ccccc3Cc3ccccc3C2C1 (stereo not drawn),inactive
3,CC(C)=CCC1=C(O)c2ccccc2C(=O)C1=O,inactive
4,C=CC(=O)Nc1cc2c(Nc3ccc(F)c(Cl)c3)ncnc2cc1OCCCN1CCOCC1,inactive
5,COC(=O)Nc1nc2ccc(C(=O)c3ccccc3)cc2[nH]1,inactive
6,Cc1cc(C)c(/C=C2\C(=O)Nc3ccccc32)[nH]1,inactive
7,COC1=C(OC)C(=O)C(CCCCCCCCCCO)=C(C)C1=O,inactive
8,Cc1c2ccccc2c(C)c2c1ccc1ccccc12,inactive
9,CCN(CC)c1ccc2c(-c3ccc(S(=O)(=O)O)cc3S(=O)(=O)[O-])c3ccc(=[N+](CC)CC)cc-3oc2c1,inactive
